Laboratory results: PubChem BioAssay AID1035475 (Broad Institute, 2014)
Potency and affinity values are given separately. Records with an inconclusive call do not appear. A call without a number means that no potency is given here. Activity calls are given as the source filed them.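 The calls were made as follows: active = fluorescent signal drops by 40% or more, counted as a hit; inconclusive = no clear call, values can overlap the other calls; inactive = the rest, including any activity in the opposite direction.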

Assay: inhibitors of fibronectin matrix deposition, dose response, AH1F cells, Alexa488-FN fluorescence, cherry-picks (AID 1035475);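 also: AH1F fibroblasts incorporating labeled fibronectin into their extracellular matrix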
Conditions: AH1F fibroblasts, overnight; series mostly up to 35 µM

SMILES | outcome
CO[C@@H]1CN(C)C(=O)c2cc(NC(=O)Nc3cc(Cl)cc(Cl)c3)ccc2OC[C@@H](C)NC[C@@H]1C | inactive
CCCCNC(=O)Nc1nc2ccc(CC)cc2s1 | inactive
N#C[C@H]1[C@H](c2ccccc2C2=CCCCC2)[C@H](CO)N1S(=O)(=O)c1ccccc1 | inactive
O=C(Nc1ccccc1F)N1C[C@@H]2[C@H](c3ccccc31)[C@H](CO)N2C(=O)C1CC1 | inactive
C[C@@H]1CN([C@H](C)CO)C(=O)c2cc(-c3ccccc3)cnc2O[C@H]1CN(C)Cc1ccccc1 | inactive
O=C(c1cccnc1)N1C[C@H]2[C@@H](c3ccccc31)[C@@H](CO)N2CC1CCCC1 | inactive
C[C@@H]1CN([C@@H](C)CO)C(=O)c2cc(-c3ccncc3)cnc2O[C@@H]1CN(C)C(=O)Cc1cccnc1 | inactive
Cc1ccc(S(=O)(=O)N2CC[C@@H]3[C@@H](CO)Nc4ccc(-c5cccc(C(=O)N(C)C)c5)cc4[C@@H]32)cc1 | inactive
Cc1ccc(O)c(-c2cc(-c3cccc(Br)c3)n[nH]2)c1 | inactive
CC(C)C(=O)Nc1ccc2c(c1)C(=O)N(C)[C@@H]1CC[C@H](CC(=O)O)O[C@@H]1CO2 | inactive
Cc1cc(C)c(S(=O)(=O)Nn2cnnc2)c(C)c1 | inactive
Cc1ccc(C(O)c2ncc(-c3cccc4ccccc34)[nH]2)cc1F (stereo not given) | inactive
CO[C@@H]1CN(C)C(=O)c2ccc(NC(=O)c3ccc(-c4ccccc4)cc3)cc2OC[C@H](C)NC[C@H]1C | inactive
C[C@@H]1CN([C@@H](C)CO)C(=O)c2cc(NC(=O)CCCN(C)C)ccc2O[C@H]1CN(C)Cc1ccc(-c2ccccc2)cc1 | inactive
CO[C@H]1CN(C)C(=O)c2cc(NC(=O)Nc3cc(Cl)cc(Cl)c3)ccc2OC[C@H](C)NC[C@@H]1C | inactive
Cc1ccn2cc(-c3ccc(NC(=O)c4ccco4)cc3)nc2c1 | inactive
C[C@H](CO)N1C[C@H](C)[C@@H](CN(C)Cc2ccc(-c3ccccc3)cc2)Oc2ccc(NC(=O)CCCN(C)C)cc2C1=O | inactive
Cc1ccccc1S(=O)(=O)N1CC[C@H]2[C@H](CO)Nc3ccc(-c4ccc(C#N)cc4)cc3[C@H]21 | inactive

SMILES | outcome
CCOC(=O)c1cnc(SCc2nc(N)nc(Nc3ccc(OC)cc3)n2)nc1N | inactive
COc1ccc(-c2csc(CCn3nc(C)cc3C)n2)cc1OC | inactive
O=C(C[C@@H]1C[C@@H]2c3cc(NC(=O)c4ccc5c(c4)OCO5)ccc3O[C@@H]2[C@@H](CO)O1)NCc1ccc(Oc2ccccc2)cc1 | inactive
COC(=O)c1cn(CC(=O)NCc2ccco2)c2ccccc12 | inactive
CCC(C)(C)NC(=O)C(OC(=O)c1ccco1)c1ccccc1OC (stereo not given) | inactive
CO[C@H]1CN(C)C(=O)c2cc(NC(=O)Nc3ccc(Cl)c(Cl)c3)ccc2OC[C@@H](C)NC[C@H]1C | inactive
COCC(=O)Nc1ccc2c(c1)C(=O)N(C)[C@H]1CC[C@H](CC(=O)NCc3ccccc3Cl)O[C@@H]1CO2 | inactive
O=C(c1cccnc1)N1C[C@@H]2[C@H](c3ccccc31)[C@H](CO)N2CC1CCCC1 | inactive
CO[C@@H]1CN(C)C(=O)c2cc(NC(=O)Nc3ccc(Cl)c(Cl)c3)ccc2OC[C@H](C)NC[C@@H]1C | inactive
C[C@H](CO)N1C[C@H](C)[C@H](CN(C)Cc2ccccc2)Oc2ncc(-c3ccccc3)cc2C1=O | inactive
N#C[C@@H]1[C@@H](c2ccccc2C2=CCCCC2)[C@H](CO)N1S(=O)(=O)c1ccccc1 | inactive
Cc1ccc(S(=O)(=O)N2CC[C@H]3[C@H](CO)Nc4ccc(-c5cccc(C(=O)N(C)C)c5)cc4[C@H]32)cc1 | inactive
C[C@H](CO)N1C[C@H](C)[C@@H](CN(C)Cc2ccc(-c3ccccc3)cc2)Oc2ccc(NC(=O)C3CCCCC3)cc2C1=O | inactive
CO[C@H]1CN(C)C(=O)c2ccc(NC(=O)Nc3cc(Cl)cc(Cl)c3)cc2OC[C@H](C)NC[C@@H]1C | inactive
O=c1c2cc(N3CCOCC3)ccc2[nH]c(=S)n1Cc1ccc(Cl)cc1 | inactive
CCN1CCN(C(c2ccccc2)c2nnnn2Cc2ccccc2)CC1 (stereo not given) | inactive
COCC(=O)Nc1ccc2c(c1)C(=O)N(C)[C@@H]1CC[C@@H](CC(=O)NCc3ccccc3Cl)O[C@H]1CO2 | inactive
